The source made the active and inactive calls.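 The calls were made as follows, unless noted: active = inhibition above 20% together with a positive visual image hit; inconclusive = visual image hit but inhibition not above 20%; inactive = no visual image hit.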

The nature of assay [1]: inhibitors of TNFa-induced NFkB p65 translocation, primary screen, imaging, HUVEC, MLSMR starter and 10KST1 sets (AID 438).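 Also: compound added about 3h40 before a 20 min TNFalpha stimulation.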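 As to inhibition: signal is the nuclear over cytoplasmic p65 intensity ratio per well.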 The following applies: HUVEC TNFa-induced p65 nuclear translocation; cell count: measured here: nuclei count (cytotoxicity indicator), at 2.08 µM; inhibition: at 2 µM, stronger effect = higher value, 0% TNFa-plus-vehicle, 100% no-TNFa wells.
Assay [2] can be described thus: reduction of polyQ htt aggregates in cells – imaging, exon1htt(103Q)mCFP cells, high-content imaging, primary screen (AID 483;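 active = visual image review flags a hit and inhibition of aggregation exceeds 20%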;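 also: compound exposure lasted 3 days before fixation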;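 as to nuclei count: percent of the per-plate median nuclei count of sample wells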). The following applies: exon1htt(103Q)mCFP cell line, aggregate imaging, at 2 µM; inhibition of aggregation: stronger effect = higher value; nuclei count: measured here: cell count, toxicity.
Assay [3] is described as follows: endothelial E-selectin expression blockers – imaging, HUVEC, immunofluorescence, MLSMR starter and 10KST1 sets, primary screen (AID 487;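 active = visually confirmed hit in the image check and inhibition above 20%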;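 as to inhibition: signal is fraction of cell area covered by stained E-selectin grains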;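 as to nuclei count: 100% = median nuclei count of all wells on the same plate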). The note with it: HUVEC TNFalpha-induced E-selectin immunofluorescence imaging, at 2 µM; inhibition: stronger effect = higher value; nuclei count: measured here: cell number, toxicity.
Assay [4] in a line: Primary imaging screen for DUSP6 inhibitors that restore phospho-Erk in transfected HeLa cells, chemical complementation (AID 609;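 active = compounds giving at least 50% inhibition in the cell-based MKP-3 phosphatase rescue imaging test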;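 as to inhibition: phospho-Erk level distribution per well compared with pooled transfected vehicle control wells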). The following applies: HeLa MKP-3 transfected, phospho-Erk imaging KS statistic, at 10 µM, cells stimulated with TPA for 15 min.
Assay [5] deals with Dual specificity protein phosphatase 6 (Homo sapiens) (UniProt Q16828). Described as above. The following applies: HeLa MKP-3 transfected, phospho-Erk imaging KS statistic; at 10 µM; stronger effect = higher value; cells stimulated with TPA for 15 min.
Assay [6] has as its target Voltage-gated potassium channel subunit beta-2 (Rattus norvegicus) (UniProt P62483). Nature of the assay: inhibitors of rat Kvbeta2 reductase activity – biochemical, NADPH fluorescence, primary screen (AID 622;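 active = fluorescence slope higher than the sample average by over 3 SD, cut at about -0.22 in these data, passing the limit was not always enough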;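 also: slope of raw intensity against log time taken from 70 to 1610 s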). The note with it: recombinant KvBeta, 4-cyanobenzaldehyde reduction, at 10 µM, stronger effect = higher value.
The target is the same in assay [7]. In words: enhancers of rat Kvbeta2 NADPH turnover – biochemical, NADPH fluorescence, primary screen (AID 623;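 active = NADPH fluorescence slope more negative than the mean of all samples by about 3 SD, 99.7% confidence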;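 also: fluorescence intensity change per second fitted from 20 to 320 s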). The note with it: Recombinant KvBeta, NADPH fluorescence decrease slope, 10 min; at 10 µM; stronger effect = lower value.
For assay [8], the target named is Muscarinic acetylcholine receptor M4 (Homo sapiens) (UniProt P08173). In words: M4-linked GIRK flux change, two-sided – cell-based, HEK293 M4/GIRK, thallium flux, BTC-AM, M4 allosteric agonist project, primary screen (AID 625;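 active = fluorescence slope after compound addition differing from the mean of all tested samples at 99.7% confidence, mostly higher but some lower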;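 also: thallium influx through GIRK channels coupled to M4 in HEK293 cells with BTC-AM dye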). The following applies: at 10 µM, actives lie on both sides.
Assay [9] can be described thus: inhibitors of larval lipid processing in zebrafish, primary screen, whole organism, PED6 fluorescence, gall bladder and intestine (AID 686;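 active = a full or partial loss of lipid-probe fluorescence in the fish gall bladder, intestine or both, judged by eye; inactive = no fluorescence loss, or compound toxic to the fish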;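 also: larvae 5 to 7 days old with five fish per well; signal comes from phospholipase A2 cleavage of quenched PED6 carried via bile; overnight exposure to compound and PED6 before scoring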). The following applies: Zebrafish larvae PED6 lipid processing, fluorescence scoring; screened at 20 µM (by protocol).
Assay [10] can be described thus: loss of swimming-algae plug formation – whole organism, Chlamydomonas reinhardtii, WT vs cilia-less mutant, absorbance, 96-well, primary screen (AID 463189;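 active = inhibition at or above 50% relative to wild type and mutant plate controls; inactive = inhibition below 50%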;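 also: 0% = wild type cc124 cells in DMSO and 100% = ciliumless bld1 mutant cells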). The note with it: Chlamydomonas reinhardtii gravitaxis, OD600 absorbance, 2 days; at 10 µM; stronger effect = higher value.
Assay [11] in a line: blockers of RIG-like receptor reporter activation – cell-based, Sendai virus stimulus, luciferase, 10K MLSCN set, TLR/RLR signaling modifier project, primary screen (AID 602276;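 active = inhibition at or above 50% at 10 µM; inactive = inhibition below 50%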;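 also: firefly luciferase from ISG56 promoter only with Renilla not read in this screen; 0% = Sendai virus plus DMSO and 100% = medium plus DMSO without virus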). The note with it: HEK293 RL24 IRF3 luciferase reporter, at 10 µM, stronger effect = higher value. (A reporter such as luciferase makes a cellular process visible.)
Assay [12] can be described thus: TLR3 IRF3 reporter activation blockers – cell-based, poly I:C stimulus, luciferase, 10K MLSCN set, primary screen (AID 602277;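 active = inhibition of the reporter signal at or above 50%; inactive = inhibition below 50%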). The note with it: HEK293-TLR3 RL24 IRF3 luciferase reporter, at 10 µM, stronger effect = higher value.
Assay [13] addresses Alpha-2C adrenergic receptor (Homo sapiens) (UniProt P18825). In words: compounds altering alpha2C-coupled GIRK flux – cell-based, HEK293 alpha2C/GIRK1/2, thallium flux, primary screen (AID 624;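 active = fluorescence slope after compound addition differing from the mean of all screened samples at 99.7% confidence, in either direction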;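 also: slope of fluorescence ratio to pre-addition baseline per second over 15 to 24 s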). The note with it: thallium flux BTC fluorescence, at 10 µM, actives lie on both sides.
Where [14] appears, read: measured here: cell density z-score.
Where [15] appears, read: measured here: nuclear c-Myc green intensity z-score.
[16] abbreviates: measured here: nuclear pErk red intensity z-score, stronger effect = higher value.

Chain of Dual specificity protein phosphatase 6 (Homo sapiens) (Q16828 whole entry, looked up): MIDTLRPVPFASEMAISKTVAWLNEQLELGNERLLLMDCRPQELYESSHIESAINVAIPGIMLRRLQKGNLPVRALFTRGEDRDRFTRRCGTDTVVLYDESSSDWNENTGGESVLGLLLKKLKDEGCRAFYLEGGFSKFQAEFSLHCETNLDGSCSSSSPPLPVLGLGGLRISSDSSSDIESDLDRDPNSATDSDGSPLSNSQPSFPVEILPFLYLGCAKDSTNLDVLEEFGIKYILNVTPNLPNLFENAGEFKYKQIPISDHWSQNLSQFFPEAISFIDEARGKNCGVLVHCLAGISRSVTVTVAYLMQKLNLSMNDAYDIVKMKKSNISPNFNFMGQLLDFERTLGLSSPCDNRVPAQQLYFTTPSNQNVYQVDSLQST
Chain of Voltage-gated potassium channel subunit beta-2 (Rattus norvegicus) (P62483 whole entry, looked up): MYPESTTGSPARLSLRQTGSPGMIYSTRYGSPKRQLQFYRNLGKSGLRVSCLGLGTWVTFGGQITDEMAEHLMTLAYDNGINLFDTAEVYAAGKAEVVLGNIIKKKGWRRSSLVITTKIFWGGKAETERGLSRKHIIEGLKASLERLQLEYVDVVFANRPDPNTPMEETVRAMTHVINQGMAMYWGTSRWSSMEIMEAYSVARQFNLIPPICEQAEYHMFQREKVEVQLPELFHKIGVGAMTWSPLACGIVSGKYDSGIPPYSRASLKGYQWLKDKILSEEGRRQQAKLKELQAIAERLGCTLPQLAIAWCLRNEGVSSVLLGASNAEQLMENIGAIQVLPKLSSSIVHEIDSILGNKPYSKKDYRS
Chain of Muscarinic acetylcholine receptor M4 (Homo sapiens) (P08173 whole entry, looked up): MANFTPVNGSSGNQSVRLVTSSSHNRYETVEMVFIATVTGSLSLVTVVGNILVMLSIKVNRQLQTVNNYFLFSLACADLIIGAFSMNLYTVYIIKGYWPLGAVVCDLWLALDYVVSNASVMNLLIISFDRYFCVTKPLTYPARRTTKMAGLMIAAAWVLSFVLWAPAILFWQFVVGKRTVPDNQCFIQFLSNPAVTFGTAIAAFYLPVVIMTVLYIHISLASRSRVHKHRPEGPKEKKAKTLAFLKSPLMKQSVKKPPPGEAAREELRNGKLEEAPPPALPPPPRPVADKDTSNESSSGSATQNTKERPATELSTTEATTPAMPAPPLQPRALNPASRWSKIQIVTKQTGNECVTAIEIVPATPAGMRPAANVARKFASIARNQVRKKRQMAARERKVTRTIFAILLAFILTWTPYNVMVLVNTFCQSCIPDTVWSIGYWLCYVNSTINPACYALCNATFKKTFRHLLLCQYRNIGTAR
Chain of Alpha-2C adrenergic receptor (Homo sapiens) (P18825 whole entry, looked up): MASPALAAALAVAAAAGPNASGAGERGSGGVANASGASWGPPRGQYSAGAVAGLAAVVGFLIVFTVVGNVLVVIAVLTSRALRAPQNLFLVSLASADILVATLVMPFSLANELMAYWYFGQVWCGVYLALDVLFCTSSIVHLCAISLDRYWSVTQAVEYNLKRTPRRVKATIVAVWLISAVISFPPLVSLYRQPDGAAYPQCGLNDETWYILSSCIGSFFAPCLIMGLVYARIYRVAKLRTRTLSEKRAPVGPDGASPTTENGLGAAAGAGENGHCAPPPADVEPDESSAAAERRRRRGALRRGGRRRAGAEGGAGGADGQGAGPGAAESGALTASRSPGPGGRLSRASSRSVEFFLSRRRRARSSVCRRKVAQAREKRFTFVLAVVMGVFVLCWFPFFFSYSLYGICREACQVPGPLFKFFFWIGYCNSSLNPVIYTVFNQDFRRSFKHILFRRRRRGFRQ

In the case of `CN(CC(O)COc1ccc(OCC(O)CN(C)C2CCCCC2)cc1)C1CCCCC1` (stereo not drawn), the cell count in assay [1] was found to be 605. The inhibition in assay [1] is -1.3% (inactive); in [3], -149% (inactive); in [5], 11.3% (inactive); in assay [10] it was 3.04% (inactive); in assay [11], -47.8% (inactive); in assay [12], 52.7% (active). The inhibition of aggregation in assay [2] was -434% (inactive). For the same molecule, the nuclei count in assay [2] was 67%; in [3], 120%. Also, the z-score was -0.395 in assay [4] (setting [14]), 0.402 in assay [4] (setting [15]) and 1.26 in assay [4] (setting [16]). Besides, the values for the fluorescence slope in assay [6] and in assay [8] were -0.384 (inactive) and 0.00666 (inactive), respectively. Besides, the NADPH fluorescence slope in assay [7] is -3e-05 (inactive). For the same molecule, the molecule was called inactive in [9].
Turning to `O=C(NCCN1CCCCC1)c1ccc(=O)oc1`, in [1], the cell count turned out to be 586. Besides, the inhibition in assay [1] was -3% (inactive); in assay [3], -0.3% (inactive); in assay [5], 4.37% (inactive); in [10] it was -5.06% (inactive); in [11] it was 3.93% (inactive); in assay [12] it was 3.77% (inactive). Also, the inhibition of aggregation in [2] is -8.2% (inactive). The nuclei count in assay [2] came out at 90.9%; in assay [3], 130%. The z-score in assay [4] (setting [14]) is 0.13; in assay [4] (setting [15]), 0.819; in assay [4] (setting [16]) it was -0.401. The results for the fluorescence slope in assay [6] and in assay [8] were -0.482 (inactive) and 0.00918 (inactive), respectively. In assay [7], the NADPH fluorescence slope is -5.1e-05 (inactive). In [9], the molecule was classed as inactive.
Take `COc1ccc2c(c1)n([O-])c1c([n+]2=O)CCC1`: in [1], the cell count is 640. Further, the inhibition in assay [1] is -4.7% (inactive); in [3], -56.2% (inactive); in assay [5], 3.49% (inactive); in assay [10] it was -9.94% (inactive); in [11], -10.3% (inactive); in [12], 99.2% (active). In addition, the inhibition of aggregation in assay [2] was -32.6% (inactive). Also, the nuclei count came to 113% in assay [2] and 108% in assay [3]. The figures for the z-score in assay [4] (setting [14]), in [4] (setting [15]) and in assay [4] (setting [16]) were -0.812, 2.02 and -1.59, respectively. For the same molecule, the fluorescence slope was -0.367 (inactive) in [6] and 0.00434 (inactive) in [8]. The NADPH fluorescence slope in [7] was -3.5e-05 (inactive). Moreover, the molecule was called inactive in [9].
On to `COc1cccc2c1C(=O)c1c(O)c3c(c(O)c1C2=O)C[C@@](O)(C(=O)CO)C[C@@H]3O[C@H]1C[C@H](N)[C@H](O)[C@H](C)O1`, for which, in assay [1], the cell count was determined as 564. Also, the inhibition in assay [1] was -15.3% (inactive); in assay [5], 96.1% (active); in [10], 1.03% (inactive); in assay [11], -38.5% (inactive); in [12], 101% (active). Moreover, the inhibition of aggregation in [2] is 23.4% (inactive). Further, the nuclei count in assay [2] stood at 2.5%. For the same molecule, the z-score turned out to be 0.975 in assay [4] (setting [14]), 6.47 in assay [4] (setting [15]) and 3.82 in assay [4] (setting [16]). Moreover, the fluorescence slope in assay [6] is -0.456 (inactive). Moreover, the NADPH fluorescence slope in assay [7] is 2.3e-06 (inactive). Moreover, the slope in [13] was 0.00828 (inactive). Moreover, the result in assay [9] was inactive.
For `O=C(c1ccc2c(c1)OCCO2)N1CCCCC1`, the cell count in [1] amounted to 580. Besides, the inhibition in [1] is -15% (inactive); in assay [3] it was -38.6% (inactive); in assay [10] it was -4.88% (inactive); in [11] it was 8.03% (inactive); in [12], 18.3% (inactive). In addition, the inhibition of aggregation in assay [2] is -3.4% (inactive). Also, the nuclei count was found to be 106% in assay [2] and 122% in assay [3]. Also, the fluorescence slope in assay [6] is -0.406 (inactive). In addition, in assay [7], the NADPH fluorescence slope was 1.1e-06 (inactive). In assay [13], the slope was 0.00377 (inactive).

Broadly, the inhibition is the change of the read-out against control, counted positive when it falls.

These data come from PubChem BioAssay.
